Hit rate of the full screen: of about 1,200 compounds, about 290 (24%) were called active. About 9% were inconclusive and are not listed. These entries were drawn from the full list. Results with a measured potency or affinity are listed apart. Unmarked numbers belong to inactive results. No rule for the calls is given here.
Assay: LCL viability reduction – cell-based, plate reader, cherry-picks, set 2, cytotoxicity control, dose response (AID 504882);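 also: 0% = neutral control wells and -100% = positive control wells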
Conditions: EBV lymphoblastoid cells (LCL) viability; series mostly up to 19.5 µM; activity change, negative = cytotoxicity: at the top concentration

Structure (SMILES) | activity change, negative = cytotoxicity [%]
C[C@@H](C(=O)Nc1ccc2c(c1)OCCO2)n1c(=O)[nH]c2ccccc2c1=O | 12.3
CCCCOc1ccc2c(c1)/C(=C(\C(Cl)=C(Cl)Cl)[N+](=O)[O-])N2 | 5.83
Cc1ccc(-n2cc(C(=O)c3ccccc3O)cn2)cc1 | -2.73
COc1ccc(OC)c(S(=O)(=O)NC(C)CCc2ccccc2)c1 (stereo not given) | 7.72
CC(C(=O)N=Nc1c(O)[nH]c2ccccc12)n1cnc2ccccc2c1=O (stereo not given) | 7.22
COc1ccc(Cl)cc1NC(=O)CN(C)S(=O)(=O)c1cccs1 | -6.66
Cc1cc(C)cc(C(=O)NCCC(=O)NCc2cc(=O)n(C)c(=O)n2C)c1 | 12.5
COc1ccc(S(=O)(=O)N2CCN(CC(=O)Nc3ccc(C)c(F)c3)CC2)cc1 | 19.6
CCOC(=O)C1CCN(S(=O)(=O)Cc2ccccc2)C1=O (stereo not given) | 26.9
Cc1cc(C)c(S(=O)(=O)Nc2nnc(CC(C)C)s2)c(C)c1 | 7.94
CC(=O)c1cc(C(=O)Nc2ccc(C(=O)O)cc2)oc1C | 13.6
CCSc1nnc(NC(=O)CCn2c(=O)oc3ccccc32)s1 | 12.2
COC(=O)CCCC[C@@H]1SC[C@@H](NC(=O)OC)[C@@H]1NC(=O)OC | 9.98
COC(=O)c1ccccc1NC(=O)CSc1nnnn1C | 19.1
COc1ccc(N2C3=[N+](CC2(C)O)c2ccccc2CC3)cc1 (stereo not given) | 14.6
O=S(=O)(NC1c2cccc3cccc(c23)C1Sc1ncccn1)c1ccccc1 (stereo not given) | 4.11
COc1ccc(CNC(=O)COC(=O)[C@@H]2CCCN2C(=O)c2cccs2)cc1 | 25
S=C(NCC1CCCCC1)Nc1ccc(Oc2ccccc2)cc1 | 1.93
O=C(c1noc2c1CCCC2)N1CCCCC1 | 9.86
CCOc1ccc(NC(=O)c2cnsn2)cc1 | 8.89
CCOC(=O)c1cn2nc(N3CCCCC3)ccc2n1 | 0.96
COC(=O)c1ccc2nc(-c3ccc4c(c3)OCO4)cn2c1 | 4.82
CCOc1cc(/C=C2/C(=N)N3N=C(CC)SC3=NC2=O)ccc1OC(=O)c1ccco1 | 16.1
COC(=O)c1ccc(CSc2nc3c(c(=O)n2-c2ccc(C)cc2)SCC3)o1 | 6.1
COC(=O)CSc1ncnc2c1sc1nc3c(cc12)COC(C)(C)C3 | -11.8
CCOC(=O)CNC(=O)CSc1nnc(NC(=O)c2ccc(C)cc2)s1 | 27.2
CC(C)(C)C(=O)Nc1nnc(SCC(=O)Nc2ccc3c(c2)OCO3)s1 | 13.9
O=C(NCCc1ccccc1)c1ccccc1Cl | 8.88

Structure (SMILES) | activity change, negative = cytotoxicity [%]
CCc1nnc(NC(=O)c2ccc(S(=O)(=O)N3CCOCC3)cc2)s1 | 10.7
CC(C)N1CCN(c2ccc(OC[C@H]3CO[C@](Cn4cncn4)(c4ccc(Cl)cc4Cl)O3)cc2)CC1 | -3.03
CCOc1cc(Br)cc(/C=N/NC(=O)c2cccnc2)c1O | -28.9
Cc1ccnc(N/C=C(/NC(=O)c2ccccc2)C(=O)N/N=C\c2ccc(F)cc2)n1 | 9.12
COc1cccc(/C=N\NC(=O)c2ccc(C)nc2)c1 | 19.6
Cc1ccccc1CC(=O)NCc1cccnc1 | 16.8
CC(NC(=O)CNC(=O)OCc1ccccc1)C(=O)N1CC(O)CC1C(=O)OCc1ccccc1 (stereo not given) | 12.6
O=C(CN1C(=O)C2C3C=CC(C3)C2C1=O)NCCC1=CCCCC1 (stereo not given) | 6.89
COCCn1c(C)cc(C(=O)CSc2nnc3ccccn23)c1C | 11.9
Cc1cc(C(=O)COC(=O)c2cccc(NS(C)(=O)=O)c2)c(C)n1CC1CCCO1 (stereo not given) | 17
CSCCC(NC(=O)c1ccco1)C(=O)OCC(=O)Nc1ncc(Cl)c(C)c1Cl (stereo not given) | 26.8
CNC(=O)C1=NCCCc2cc(OC)c(OC)cc21 | 24.7
Nc1ccc(CCNc2ncnc3c2ncn3[C@@H]2O[C@H](CO)[C@@H](O)[C@H]2O)cc1 | 7.71
Nc1ccn(C2CCCO2)c(=O)n1 (stereo not given) | 14.8
NC(=O)c1ncn([C@@H]2O[C@H](CO)[C@@H](O)[C@H]2O)n1 | 14.5
CC1(C)CC(=O)C(CC2=C(O)CC(C)(C)CC2=O)=C(O)C1 | 9.73
CCc1cc(Cl)c(OC)c(C(=O)NC[C@@H]2CCCN2CC)c1O | 2.69
COc1ccc(NC(=O)CCS(=O)(=O)c2ccc3c(c2)CCN3C(C)=O)cc1 | 8.11
C=CCn1c(SCc2ccc3nonc3c2)nnc1-c1cccs1 | 18.4
COc1c(S(=O)(=O)N2CCN(c3ccc(F)cc3)CC2)ccc(Cl)c1Cl | 44.2
O=C(CCCN1C(=O)/C(=C/c2ccccc2Cl)SC1=S)NNC(=O)c1ccccc1Cl | 6.92
CN1C(=O)C(CC(=O)NC2CCCCC2)SC1=Nc1ccccc1 (stereo not given) | 20.7
CCOc1ccc(-c2nc(CSCC(=O)NCc3ccco3)c(C)o2)cc1 | 0.208
COc1ccc(/C=C\C(=O)NCc2ccc3c(c2)cc(C)n3C)cc1OC | 7.82
COc1ccc(-c2csc3ncnc(NCCO)c23)cc1 | 12.6
CCOC(=O)Cc1csc(N/N=C\c2ccc(N(C)C)cc2)n1 | 3.66
CCCSc1nc2cc(S(=O)(=O)N3CCOCC3)ccc2n1CC | -0.597
